Source: PubChem BioAssay (National Center for Advancing Translational Sciences (NCATS))
In the library only some 2.4% were active in any assay of this set; here they are far more common.
GLP1R inv ag: acts as inverse agonist at human GLP-1 receptor; HEK293 GLP-1R CRE-luciferase, luminescence, 24 h; GLP-1R form is constitutively active; Potency, µM (series often up to 38.3 µM), usual class: inhibitors; 410,000 tested, 1.6% active; also: nearly all actives have a fitted effect of over 55% in size
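GLP-1R inverse agonism mode: basal reporter luminescence in engineered HEK293 cells measured after one day of compound exposure at 37 deg C, with a 12 min room-temperature detection step.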
GLP1R ag: GLP-1 receptor (human) agonism; HEK293 GLP-1R CRE-luciferase, luminescence, 4-6 h; cells express a hypersensitive GLP-1R form; Potency, µM (series often up to 45.6 µM), hits mostly activators; 380,000 tested, 0.007% active
PTHR1 ag: agonists of human PTHR1 parathyroid hormone receptor; Q03431; HEK293 GP2 PTHR1 cells, GloSensor cAMP luminescence, 1 h; Potency, µM (doses to about 115 µM), usual class: activators; 410,000 tested, 0.075% active; also: nearly all actives have a fitted effect of over 55% in size
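HEK-293-derived GP2 cells expressing PTHR1 and a GloSensor cAMP reporter, 3,000/well, plated overnight, given luciferin plus IBMX (each 0.5 mM as added) for 1 h at 37 °C, then compound for 1 h at 37 °C. Luminescence was read after 15 min at room temperature.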
HEK293 tox: cytotoxic in the GLP-1 receptor inverse agonist counter-screen; HEK293 cAMP-luciferase reporter cells, luminescence, 24 h; Potency, µM (highest dose often 38.3 µM), hits mostly inhibitors; 410,000 tested, 0.13% active; AID 624418;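 also: loss of luciferase light is scored as toxicity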
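Cells in DMEM/10% Nu serum/1% pen-strep, 1536-well format. Pre-incubated 12 h, dosed with 23 nL compound, incubated a further 24 h. Luciferase detection, 12 min at room temp, luminescence.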
TRHR ag: activates the human TRH receptor | P34981 | TRHR cells, calcium flux fluo-8, FDSS agonist mode | activation, % at 2 µM | 360,000 tested, 0.18% active; in the data active = activation above about 30%
Target sequence (P34981 whole entry, looked up): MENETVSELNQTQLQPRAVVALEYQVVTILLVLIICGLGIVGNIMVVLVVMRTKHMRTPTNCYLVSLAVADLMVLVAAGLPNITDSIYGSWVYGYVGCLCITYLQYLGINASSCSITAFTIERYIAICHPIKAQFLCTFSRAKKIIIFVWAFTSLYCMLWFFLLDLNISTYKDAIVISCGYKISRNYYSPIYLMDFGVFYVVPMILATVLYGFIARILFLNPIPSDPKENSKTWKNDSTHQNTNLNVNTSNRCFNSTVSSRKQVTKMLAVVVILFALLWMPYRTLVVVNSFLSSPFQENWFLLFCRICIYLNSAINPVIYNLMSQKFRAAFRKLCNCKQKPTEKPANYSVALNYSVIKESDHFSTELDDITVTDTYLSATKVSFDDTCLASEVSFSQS
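Steps: seed TRHR cells overnight; add fluo-8 no-wash Ca dye, RT 30 min–1.5 h; record 10 s baseline; pin-transfer compounds; monitor fluorescence 1 cycle/s for the agonist window. Calcium increases flag candidate agonists.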
TRHR enhancer: allosterically enhances the human TRH receptor. P34981. TRHR cells, fluo-8 calcium fluorescence, EC20 TRH enhancement. enhancement, % at 2 µM. 360,000 tested, 0.66% active; in the data active = enhancement above about 30%
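Enhancer read-out: after compound pinning and an initial kinetic agonist-mode read, an EC20 of TRH (10 nM final) was injected and fluo-8 calcium signal (Ex 480/Em 530) followed at 1 s/cycle for 100 cycles in TRHR-expressing cells.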
Numbers stand for hits. Unless noted, calls follow the shape of the dose curve; as a rule, active = well fitted curve in the direction sought with a large enough effect; inconclusive = small, poorly fitted or top-dose-only effect, or another doubt; inactive = no such curve, though single readings can be large; an effect the other way counts as inactive or inconclusive.

`O=C(Cc1cccc(C(F)(F)F)c1)Nc1ccccc1N1CCCC1` gave GLP1R inv ag 10µM, GLP1R ag inactive, PTHR1 ag inactive, HEK293 tox inactive, TRHR ag inactive and TRHR enhancer inactive.
Cc1ccccc1CN1CCC(CNC(=O)Nc2ccc(F)cc2F)CC1 was read as GLP1R inv ag inconclusive, GLP1R ag inactive, PTHR1 ag inactive, HEK293 tox inactive, TRHR ag inactive and TRHR enhancer inactive.
Screening CCn1c(SCC(=O)NCC2CCCO2)nc2c(c1=O)SCC2 (stereo not given) returned GLP1R inv ag inactive, GLP1R ag inactive, PTHR1 ag inactive, HEK293 tox inactive, TRHR ag inactive and TRHR enhancer inactive.
Cc1ccc(Nc2cc(C)nc(NCc3ccccc3)n2)cc1 was read as GLP1R inv ag inconclusive, GLP1R ag inactive, PTHR1 ag inactive, HEK293 tox inconclusive, TRHR ag inactive and TRHR enhancer 32.
CCOc1ccc(CCNC(=O)CCOc2cc(C)ccc2C)cc1OCC was read as GLP1R inv ag inconclusive, GLP1R ag inactive, PTHR1 ag inactive, HEK293 tox inactive, TRHR ag inactive and TRHR enhancer inactive.
`COC(=O)COc1ccc(C(c2c(C)[nH][nH]c2=O)c2c(C)[nH][nH]c2=O)cc1` gave GLP1R inv ag inactive, GLP1R ag inactive, PTHR1 ag inactive, HEK293 tox inactive, TRHR ag inactive and TRHR enhancer inactive.
For CC(C)(C)c1ccc(S(=O)(=O)NC(=O)C2(C)CCN2C(=O)Cc2ccc(-c3ccccc3)cc2)cc1 (stereo not given) the results were GLP1R inv ag inconclusive, GLP1R ag inactive, PTHR1 ag inactive and HEK293 tox inactive.
For COc1ccc(C(=O)Nc2c(N)nc(SCC(=O)Nc3ccc(NC(C)=O)cc3)[nH]c2=O)cc1OC the results were GLP1R inv ag inactive, GLP1R ag inactive, PTHR1 ag inactive, HEK293 tox inactive, TRHR ag inactive and TRHR enhancer inactive.
O=C(Cc1c[nH]c2ccccc12)N1CCN(S(=O)(=O)c2cccc(Cl)c2Cl)CC1 was read as GLP1R inv ag 10µM, GLP1R ag inactive, PTHR1 ag inactive, HEK293 tox inconclusive, TRHR ag inactive and TRHR enhancer inactive.
For COC(=O)CCC(=O)Nc1ccc(Cl)c(Cl)c1 the results were GLP1R inv ag inactive, GLP1R ag inactive, PTHR1 ag inactive, HEK293 tox inactive, TRHR ag inactive and TRHR enhancer inactive.
Screening COc1ccc(-c2csc(NC(=O)C3CCN(c4ncnc5sc(C)c(C)c45)CC3)n2)cc1OC returned GLP1R inv ag 7.1µM, GLP1R ag inactive, PTHR1 ag inactive, HEK293 tox inconclusive, TRHR ag inactive and TRHR enhancer inactive.
`Cc1ccc(Nc2c(-c3ccc(C)cc3)nc3c(C)cccn23)cc1` gave GLP1R inv ag 10µM, PTHR1 ag inactive, HEK293 tox inactive, TRHR ag inactive and TRHR enhancer inactive.
Screening O=C(Nc1nnc(SCc2ccccc2)s1)C1=COCCO1 returned GLP1R inv ag inactive, GLP1R ag inactive, PTHR1 ag inactive, HEK293 tox inactive, TRHR ag inactive and TRHR enhancer inactive.
Cc1cc(C)cc(N(CCC#N)C(=O)CSC2=Nc3ccccc3C3CC=NN23)c1 (stereo not given) was read as GLP1R inv ag inactive, GLP1R ag inactive, PTHR1 ag inactive, HEK293 tox inconclusive, TRHR ag inactive and TRHR enhancer 34.
Screening O=C(Cn1cc(C(F)(F)F)ccc1=O)N1CCN(S(=O)(=O)c2ccccc2)CC1 returned GLP1R inv ag inactive, GLP1R ag inactive, PTHR1 ag inactive, HEK293 tox inactive, TRHR ag inactive and TRHR enhancer 40.
`O=C(NCc1ccccc1CN1CCCC1)C1CCN(S(=O)(=O)c2ccc(F)c(F)c2)CC1` gave GLP1R inv ag inconclusive, GLP1R ag inactive, PTHR1 ag inactive, HEK293 tox inactive, TRHR ag inactive and TRHR enhancer inactive.
Screening C=C(C(=O)c1ccccc1)C(NC(C)(C)C)c1ccccc1 (stereo not given) returned GLP1R inv ag 5µM, GLP1R ag inactive, PTHR1 ag inactive and HEK293 tox 5µM.
Cc1ccc(C)c(N2CCN(C(=O)C3CCN(S(=O)(=O)c4ccc5[nH]c(=O)oc5c4)CC3)CC2)c1 was read as GLP1R inv ag inactive, PTHR1 ag inactive, HEK293 tox inactive, TRHR ag inactive and TRHR enhancer inactive.
`COc1ccc2nc(-c3ccccc3)cc(C(=O)OCC(=O)N3CC(C)OC(C)C3)c2c1` (stereo not given) gave GLP1R inv ag inconclusive, GLP1R ag inactive, PTHR1 ag inactive, HEK293 tox inactive, TRHR ag inactive and TRHR enhancer 40.9.
For CCOC(=O)Cc1csc(NC(=O)Nc2cccc(Cl)c2)n1 the results were GLP1R inv ag inconclusive, GLP1R ag inactive, PTHR1 ag inactive, HEK293 tox inactive, TRHR ag inactive and TRHR enhancer inactive.
Screening Cc1ccc(C2N(c3ccc(Cl)cc3)C(=O)N3CCCN23)cc1 (stereo not given) returned GLP1R inv ag 10µM, GLP1R ag inactive, PTHR1 ag inactive, HEK293 tox inactive, TRHR ag inactive and TRHR enhancer inactive.
Screening O=C(CN1CCCC1)Nc1ccccc1Sc1ccccc1 returned GLP1R inv ag inconclusive, GLP1R ag inactive, PTHR1 ag inactive, HEK293 tox inactive, TRHR ag inactive and TRHR enhancer inactive.
Screening CCN(CC)S(=O)(=O)c1cccc(NC(=O)CC2CCCC2)c1 returned GLP1R inv ag inconclusive, GLP1R ag inactive, PTHR1 ag inactive, HEK293 tox inactive, TRHR ag inactive and TRHR enhancer inactive.
CCN(CC)S(=O)(=O)c1cccc(NC(=O)Nc2cccc(C(F)(F)F)c2)c1 was read as GLP1R inv ag 7.94µM, GLP1R ag inactive, PTHR1 ag inactive, HEK293 tox inconclusive, TRHR ag inactive and TRHR enhancer inactive.
`Cc1cccc(NC(=O)CN(C)S(=O)(=O)c2cccc3cccnc23)c1C` gave GLP1R inv ag inactive, GLP1R ag inactive, PTHR1 ag inactive, HEK293 tox inactive, TRHR ag inactive and TRHR enhancer inactive.
Cc1nn(C(C)(C)C)c(OC(=O)c2ccc3c(c2)OCO3)c1S(=O)(=O)c1ccccc1 was read as GLP1R inv ag 10µM, GLP1R ag inactive, PTHR1 ag inactive, HEK293 tox inactive, TRHR ag inactive and TRHR enhancer inactive.
O=C(Oc1ccc2c(c1)O/C(=C\c1ccncc1)C2=O)c1cccs1 was read as GLP1R inv ag inactive, GLP1R ag inactive, PTHR1 ag inactive, HEK293 tox inactive, TRHR ag inactive and TRHR enhancer inactive.
